Experimental data taken from PubChem BioAssay.
The other results are listed elsewhere or left out. Activity calls are given as the source filed them.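 Rule for the calls, unless noted: active = inhibition above the hit cutoff set in the earlier primary screen (cut at about 27% in these data); inactive = the rest.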

What was measured:
[1] = biological target: Protein phosphatase methylesterase 1 (Homo sapiens) (UniProt Q9Y570); assay: PME-1 inhibitor activity retest, confirmation, biochemical, fluorescence polarization, FP-Rh probe, triplicate (AID 2171); details: recombinant PME-1, FP-Rh probe fluorescence polarization; at 5.9 µM; active compounds read high;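 note: 0% = enzyme with DMSO and 100% = wells lacking PME-1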
[2] = biological target: Bcl-2-like protein 1 (Homo sapiens) (UniProt Q07817); assay: Bcl-xL inhibitors blocking Bim BH3 binding, confirmation, counter-screen for MCL1 inhibitor project, biochemical, fluorescence polarization (AID 2166;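 active = inhibition above a cutoff equal to the mean inhibition of all tested compounds plus 3 SD, cut at about 30% in these data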); details: GST-Bcl-xL / FITC-Bim BH3 peptide FP binding; at 10.9 µM; active compounds read high
[3] = biological target: Induced myeloid leukemia cell differentiation protein Mcl-1 (Homo sapiens) (UniProt Q07820); assay: inhibitors of MCL1 binding to BIM-BH3, confirmation, biochemical, fluorescence polarization, triplicate (AID 2168;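 active = inhibition above the average of all tested compounds plus 3 SD, cut at about 40% in these data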;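 note: 0% = DMSO wells and 100% = unlabeled Bim-BH3 control peptide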); details: GST-MCL1 / FITC-Bim-BH3 fluorescence polarization; at 10.9 µM; active compounds read high
[4] = growth loss of phage-infected E. coli expressing H. pylori AddAB, confirmation, AddAB inhibitor project, absorbance, E. coli V3065, T4 phage, triplicate (AID 488942;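 active = mean inhibition above a set limit taken from the earlier primary screen, cut at about 13% in these data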;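 note: higher means less bacterial growth since AddAB block lets phage replicate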); details: OD, at 11.9 µM, active compounds read high, T4 phage with gene 2 nonsense mutations
[5] = growth loss of RecBCD+ E. coli with mutant T4 phage, counter-screen for AddAB inhibitor project, absorbance, V66 E. coli (AID 488955;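 active = mean inhibition above the mean of solvent-only control wells plus 3 SD, cut at about 4% in these data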;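 note: optical density read after an 18 h incubation at 37 °C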); details: OD growth, at 11.9 µM, active compounds read high
[6] = bacterial viability inhibition counter-screen, confirmation, counter-screen for AddAB inhibitor project, absorbance (AID 488956; in the data active = inhibition above about 25%); details: absorbance (AddAB counterscreen), at 11.9 µM, active compounds read high
[7] = biological target: Serine protease HTRA1 (Homo sapiens) (UniProt Q92743); assay: HTRA1 protease inhibitors, retest, confirmation, biochemical, fluorescence polarization (AID 540248;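 active = mean inhibition over three repeats above a set limit taken from the earlier primary screen, cut at about 37% in these data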;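 note: 0% = HTRA1 with DMSO and 100% = wells lacking HTRA1; inhibitors block probe binding so polarization drops and inhibition rises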); details: recombinant HTRA1, FP-rhodamine activity-based probe, at 5.96 µM, active compounds read high
[8] = compounds interfering with TAMRA-BSA probe, counter-screen for TCR-CD3 interaction inhibitor project, biochemical, fluorescence, TAMRA-labeled BSA (AID 652035; in the data active = inhibition above about 23%;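 note: 0% = buffer low control and 100% = reference high control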); details: TAMRA-labeled BSA probe fluorescence counterscreen; at 9.4 µM; active compounds read high
[9] = system: T-cell receptor (TCR)-CD3 interaction, human; assay: TCR-CD3 interaction inhibitors, retest, confirmation, biochemical, fluorescence, TAMRA-labeled TCR probe (AID 652036; in the data active = inhibition above about 19%); details: TAMRA-labeled TCR probe fluorescence binding assay; at 9.4 µM; active compounds read high
[10] = biological target: (Lyso)-N-acylphosphatidylethanolamine lipase (Mus musculus) (UniProt Q8VD66); assay: ABHD4 inhibitors, retest, confirmation, biochemical, fluorescence polarization, mouse (AID 720658;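 active = mean inhibition across replicates above the hit cutoff set in the primary screen, cut at about 30% in these data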;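 note: 0% = wild-type ABHD4 with DMSO and 100% = catalytically dead S159A mutant with DMSO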); details: purified mABHD4, FP-Rh probe fluorescence polarization; at 8.92 µM; active compounds read high
[11] = biological target: Protein-arginine deiminase type-4 (Homo sapiens) (UniProt Q9UM07); assay: human PAD4 inhibitors, confirmation, biochemical, fluorescence polarization (AID 488796;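 active = mean inhibition across replicates above the hit cutoff set by the earlier primary screen, cut at about 15% in these data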;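 note: inhibitors block active-site labeling by the probe so polarization falls; 0% = PAD4 with probe and DMSO and 100% = probe without PAD4 enzyme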); details: recombinant PAD4, RCA probe fluorescence polarization; at 6.36 µM; active compounds read high
Chain of Protein-arginine deiminase type-4 (Homo sapiens) (Q9UM07 whole entry, looked up): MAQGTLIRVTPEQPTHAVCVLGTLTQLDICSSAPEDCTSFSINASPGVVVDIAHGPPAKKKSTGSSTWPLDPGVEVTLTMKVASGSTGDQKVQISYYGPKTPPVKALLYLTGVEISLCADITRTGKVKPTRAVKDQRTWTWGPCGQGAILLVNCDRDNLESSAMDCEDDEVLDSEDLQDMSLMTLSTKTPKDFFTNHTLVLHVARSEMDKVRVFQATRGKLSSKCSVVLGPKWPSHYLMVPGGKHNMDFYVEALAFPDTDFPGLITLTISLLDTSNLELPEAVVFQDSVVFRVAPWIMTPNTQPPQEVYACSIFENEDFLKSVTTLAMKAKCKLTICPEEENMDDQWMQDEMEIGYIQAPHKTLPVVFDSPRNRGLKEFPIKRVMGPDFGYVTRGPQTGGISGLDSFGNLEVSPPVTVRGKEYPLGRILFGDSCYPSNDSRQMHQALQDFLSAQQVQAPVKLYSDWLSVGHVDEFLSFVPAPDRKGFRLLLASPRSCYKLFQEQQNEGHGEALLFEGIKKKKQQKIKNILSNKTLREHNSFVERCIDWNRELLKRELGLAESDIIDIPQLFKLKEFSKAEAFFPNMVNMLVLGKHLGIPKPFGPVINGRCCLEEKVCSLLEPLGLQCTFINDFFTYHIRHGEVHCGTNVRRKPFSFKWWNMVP

Chain of Protein phosphatase methylesterase 1 (Homo sapiens) (Q9Y570 whole entry, looked up): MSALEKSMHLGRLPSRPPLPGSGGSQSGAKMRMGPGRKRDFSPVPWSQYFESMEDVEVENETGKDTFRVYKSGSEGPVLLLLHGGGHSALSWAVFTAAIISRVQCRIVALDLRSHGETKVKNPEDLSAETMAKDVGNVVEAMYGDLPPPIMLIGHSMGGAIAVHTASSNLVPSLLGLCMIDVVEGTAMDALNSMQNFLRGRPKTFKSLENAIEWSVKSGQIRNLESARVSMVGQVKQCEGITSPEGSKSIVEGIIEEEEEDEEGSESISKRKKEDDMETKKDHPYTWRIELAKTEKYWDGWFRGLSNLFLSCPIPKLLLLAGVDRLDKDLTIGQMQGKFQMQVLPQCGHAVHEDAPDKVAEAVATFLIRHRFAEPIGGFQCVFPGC
Chain of Induced myeloid leukemia cell differentiation protein Mcl-1 (Homo sapiens) (Q07820 whole entry, looked up): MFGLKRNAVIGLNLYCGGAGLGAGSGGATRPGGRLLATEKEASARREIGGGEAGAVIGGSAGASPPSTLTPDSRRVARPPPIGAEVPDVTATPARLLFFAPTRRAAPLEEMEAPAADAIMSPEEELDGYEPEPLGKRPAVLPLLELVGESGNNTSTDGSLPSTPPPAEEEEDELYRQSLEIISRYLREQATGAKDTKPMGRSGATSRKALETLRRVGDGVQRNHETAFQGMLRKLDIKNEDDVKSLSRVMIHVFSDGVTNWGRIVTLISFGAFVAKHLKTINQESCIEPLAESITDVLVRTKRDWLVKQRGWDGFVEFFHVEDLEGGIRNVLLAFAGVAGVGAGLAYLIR
Chain of Bcl-2-like protein 1 (Homo sapiens) (Q07817 whole entry, looked up): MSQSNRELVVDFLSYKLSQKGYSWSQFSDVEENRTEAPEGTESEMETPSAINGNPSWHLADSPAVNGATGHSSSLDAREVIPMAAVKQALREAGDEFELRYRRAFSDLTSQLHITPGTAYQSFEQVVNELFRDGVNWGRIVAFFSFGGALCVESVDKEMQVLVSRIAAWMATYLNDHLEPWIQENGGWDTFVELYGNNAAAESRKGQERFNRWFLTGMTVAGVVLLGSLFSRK
Chain of (Lyso)-N-acylphosphatidylethanolamine lipase (Mus musculus) (Q8VD66 whole entry, looked up): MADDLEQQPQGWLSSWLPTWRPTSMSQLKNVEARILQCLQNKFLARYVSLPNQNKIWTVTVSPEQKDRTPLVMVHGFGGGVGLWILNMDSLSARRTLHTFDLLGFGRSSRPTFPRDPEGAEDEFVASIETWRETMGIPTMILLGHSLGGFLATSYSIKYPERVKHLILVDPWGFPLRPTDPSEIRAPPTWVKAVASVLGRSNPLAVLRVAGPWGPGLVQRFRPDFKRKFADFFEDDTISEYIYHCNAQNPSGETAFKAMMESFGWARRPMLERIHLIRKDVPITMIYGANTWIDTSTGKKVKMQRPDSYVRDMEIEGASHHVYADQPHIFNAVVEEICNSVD

Q: Which inhibition [1] does the source give for `CC(C)Oc1ccc(CCC(=O)N/N=C/c2ccc3c(c2)OCO3)cc1` here?
A: The inhibition was 4.01% (inactive).

Q: Which inhibition [1] does the source give for `Cc1cc(NC(=O)CSc2nc3ccccc3c(=O)n2C2CCCC2)no1` here?
A: The inhibition was 3.59% (inactive).

Q: With `O=c1ccc2c(-c3ccccc3S(=O)(=O)O)c3ccc(O)c(O)c3oc-2c1O` as the compound, how does the inhibition [2] read?
A: Its inhibition is 82.9% (active).

Q: And the inhibition [3]?
A: The inhibition was 67.6% (active).

Q: What about the inhibition [4] of the same compound?
A: The inhibition was 7.55% (inactive).

Q: What about the inhibition [5] of the same compound?
A: The inhibition was 11% (active).

Q: And the inhibition [6]?
A: The inhibition was 2.03% (inactive).

Q: And the inhibition [7]?
A: Its inhibition is -1.72% (inactive).

Q: What about the inhibition [8] of the same compound?
A: The inhibition was -101% (inactive).

Q: What about the inhibition [9] of the same compound?
A: The inhibition was -20.4% (inactive).

Q: What about the inhibition [10] of the same compound?
A: Its inhibition is -24.3% (inactive).

Q: With `CCCC1OC23CCCCC2C(C#N)(C#N)C1(C#N)C(=N)O3` (stereo not given) as the compound, how does the inhibition [2] read?
A: The inhibition was 19.5% (inactive).

Q: And the inhibition [3]?
A: Its inhibition is 21% (inactive).

Q: What about the inhibition [8] of the same compound?
A: Its inhibition is 20% (inactive).

Q: And the inhibition [9]?
A: The inhibition was 10.8% (inactive).

Q: For `CCc1ccc(-c2cc(C(=O)N/N=C/c3c[nH]c4ccccc34)[nH]n2)cc1`, which inhibition [1] is on record?
A: Its inhibition is 12% (inactive).

Q: For `CCOc1cccc(/C=N/NC(=S)Nc2cc(S(=O)(=O)N3CCOCC3)ccc2N2CCOCC2)c1O`, which inhibition [1] is on record?
A: The inhibition was 25.1% (inactive).

Q: Which results are given for `CCN1CC=C2C(C#N)=C(N)C(C#N)(C#N)[C@H](c3ccoc3)[C@H]2C1`?
A: inhibition [2]: 97.5% (active); inhibition [3]: 114% (active); inhibition [11]: 10.3% (inactive)

Q: Which inhibition [1] does the source give for `CCOC(=O)/C(=N\Nc1ccc(Cl)cc1)c1csc(Nc2ccccc2)n1` here?
A: The inhibition was 14.4% (inactive).

Q: With `COc1ccc2c(c1)CC/C(=C\Nc1ccc3c(c1)OCO3)C2=O` as the compound, how does the inhibition [1] read?
A: The inhibition was 36.9% (active).

Q: Which inhibition [1] does the source give for `O=C1c2cccc3c(O)ccc(c23)C(=O)N1c1ccc(Cl)cc1` here?
A: The inhibition was 28.3% (active).

Q: For `C/C(=N/Nc1ccnc2cc(Cl)ccc12)c1ccc(N)cc1`, which inhibition [1] is on record?
A: Its inhibition is 26% (inactive).

Q: With `COc1ccc(C2CC(c3ccc(OC)c(OC)c3)=NN2S(C)(=O)=O)cc1` (stereo not given) as the compound, how does the inhibition [1] read?
A: Its inhibition is 22.9% (inactive).
